# NPC1 prom act: qHTS Assay for NPC1 Promoter Activators; Potency, µM (highest dose often 9.22 µM), hits mostly activators; 320,000 tested, 2.4% active; Huh7 NPC1 promoter luciferase reporter, 24 h; also: nearly all actives have a fitted effect of over 60% in size
#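 In 1536-well qHTS, Huh7 cells harboring an NPC1 promoter–luciferase construct received compound for 24 h; activation was quantified by luminescence following luciferase reagent addition.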
# FLuc modulator: qHTS profiling assay for firefly luciferase inhibitor/activator using purifed enzyme and Km concentrations of substrates (counterscreen for miR-21 project). purified FLuc, Km substrates, luminescence inhibition. Luciferin 4-monooxygenase (Photinus pyralis), P08659. 360,000 tested, 6.9% active. Potency, µM (titrated, usually from 57.5 µM), most hits filed as inhibitors; also: nearly all actives have a fitted effect of over 55% in size
# Target sequence (P08659 whole entry, looked up): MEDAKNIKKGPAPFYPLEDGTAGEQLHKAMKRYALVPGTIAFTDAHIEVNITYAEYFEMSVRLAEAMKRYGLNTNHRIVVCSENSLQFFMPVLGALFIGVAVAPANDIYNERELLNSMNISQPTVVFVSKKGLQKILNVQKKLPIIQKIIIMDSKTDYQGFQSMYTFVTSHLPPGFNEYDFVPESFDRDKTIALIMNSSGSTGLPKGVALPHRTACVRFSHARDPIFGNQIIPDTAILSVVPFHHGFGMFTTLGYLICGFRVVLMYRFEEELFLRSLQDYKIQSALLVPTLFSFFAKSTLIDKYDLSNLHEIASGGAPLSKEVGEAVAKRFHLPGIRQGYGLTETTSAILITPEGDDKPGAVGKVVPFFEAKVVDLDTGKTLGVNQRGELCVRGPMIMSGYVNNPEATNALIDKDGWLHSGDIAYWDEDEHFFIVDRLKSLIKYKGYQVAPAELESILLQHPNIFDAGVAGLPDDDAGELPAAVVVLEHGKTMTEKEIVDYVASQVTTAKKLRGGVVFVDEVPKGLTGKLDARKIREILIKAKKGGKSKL
#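 Biochemical qHTS of compounds, final roughly 60 µM downward over six points, against 10 nM purified firefly luciferase using Km concentrations of substrates (10 uM D-luciferin, 10 uM ATP) in Tris acetate pH 7.5 buffer; luminescence output.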
# p53 reactivator: qHTS assay for re-activators of p53 using a Luc reporter; H1299 p53-A138V BP100-luciferase reporter, luminescence, 24 h; Potency, µM (highest dose often 92.2 µM), most hits filed as activators; 320,000 tested, 0.063% active; also: nearly all actives have a fitted effect of over 45% in size
#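 p53-null H1299 cells stably carrying temperature-sensitive p53-A138V and a BP100-luciferase reporter were pinned with compounds (4-point, 1:5 series) and held 24 hrs at 37 deg C. Luminescence was read 10 min after detection reagent.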
# Rab9 promoter act: qHTS Assay for Rab9 Promoter Activators. Huh7 Rab9 promoter-luciferase reporter, luminescence, 24 h. Potency, µM (doses to about 9.22 µM), most hits filed as activators. 320,000 tested, 2.8% active. AID 485297, 2010; also: nearly all actives have a fitted effect of over 60% in size
#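 Using Huh7 cells stably transfected with Rab9 promoter–luciferase, compounds were incubated 24 h at 37 °C, 5% CO2; luciferase luminescence was read 10 min after reagent addition.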
# ELG1 genotox: qHTS screen for small molecules that induce genotoxicity in human embryonic kidney (HEK293T) cells expressing luciferase-tagged ELG1; HEK293T ELG1-luciferase reporter, luminescence, 16 h; 330,000 tested, 1.3% active; Potency, µM (series often up to 46 µM), usual class: activators; also: nearly all actives have a fitted effect of over 60% in size
#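 16 hr compound incubation (37 °C, 5% CO2) of HEK293T cells carrying luciferase-tagged ELG1; luciferase then measured by ONE-Glo luminescence after 30 min at RT.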
# SMN2 splice enh: qHTS Assay for Enhancers of SMN2 Splice Variant Expression; HEK293 SMN2-luciferase splicing reporter, luminescence, 30-36 h; Potency, µM (series often up to 46.1 µM), actives largely listed as activators; 210,000 tested, 2.8% active; AID 1458, 2008; also: nearly all actives have a fitted effect of over 55% in size
#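 HEK293 cells carry an SMN2 minigene-luciferase reporter in which exon 7 inclusion puts luciferase in frame. Cells were seeded at 2000 cells/well, attached for 10-12 hours, then exposed to compounds for 30-36 hours at 37C before ONE-Glo luminescence.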
# A number is an active result; 0 = inactive; ? = inconclusive; - = no result shown; [ ] = dose if it differs, or a comment. Most compounds without a hit are left out; they make up all but 7.4% or so of the library. Calls follow the shape of the dose curve; as a rule, active = well fitted curve in the direction sought with a large enough effect; inconclusive = small, poorly fitted or top-dose-only effect, or another doubt; inactive = no such curve, though single readings can be large; an effect the other way counts as inactive or inconclusive.
SMILES,NPC1 prom act,FLuc modulator,p53 reactivator,Rab9 promoter act,ELG1 genotox,SMN2 splice enh
CCN(CC)c1ccc(N=Cc2ccc(N(CC)CC)cc2O)cc1,0,0,0,0,0,0
Cc1ccc(-n2c(C)cc(C(=O)COC(=O)C3=NNC(=O)CC3)c2C)cc1,0,16.9µM,0,0,0,0
COC(=O)c1sc(NC(=O)COc2ccccc2)nc1C,?,17µM,?,?,18µM,0
O=c1[nH]ncc(N/N=C/c2ccccc2)c1Cl,0,0,0,0,?,0
CC(=O)Nc1ccc(C(=O)COC(=O)c2cc(C)oc2C)c(F)c1,-,-,0,-,0,-
COc1nc(-c2ccccc2)ccc1-c1noc(-c2ccc(F)cc2)n1,0,0,0,0,0,0
Cc1ccc(CSCCC(=O)N2CCN(c3ccc(F)cc3)CC2)cc1,-,0,-,-,-,-
Nc1ccc(-c2nc3cc(N)ccc3s2)cc1,0.501µM,0.675µM,0,0.708µM,2.91µM,-
CCOc1ccc(-n2nc3ccc(NC(=O)c4cccc(F)c4)cc3n2)cc1,-,0,-,-,-,0
COCCNC(=O)C1CCC(CNS(=O)(=O)c2ccc3c(c2)CC(C)N3C(C)=O)CC1 (stereo not given),-,0,-,-,-,-
CC(=O)N1CCC[C@@]2(CCN(Cc3nccs3)C2)C1,-,-,-,-,-,0
C=CCC(O)(/C=C/c1ccccc1)c1ccccc1 (stereo not given),-,-,-,-,-,0
Cc1ccc(OCC(=O)O/N=C(\N)c2ccccn2)cc1,4µM,13µM,0,2.5µM,?,13µM
CCOc1nc(-c2ccccc2)ccc1-c1noc(-c2ccco2)n1,0,0,0,0,0,0
O=C(NCc1ccco1)c1cc2ccc(O)cc2oc1=O,?,11µM,0,?,?,0
C/C(=N/NS(=O)(=O)c1ccccc1)c1ccc(Cl)cc1,0,0,0,0,0,0
Cc1cc(C)n2c(nc3ccccc32)c1C(=O)NN,0,0.379µM,0,0,0,-
CCc1ccc(CNC(=O)c2ccc3nc(SCc4ccc(F)cc4)n(C)c3c2)cc1,-,0,-,-,-,0
CC(=O)Nc1ccc2c(c1)nc1n2CCN(C2CCCCC2)C1,3.5µM,24µM,0,2µM,?,13µM
COc1ccc(C2=NS(=O)(=O)N(C)C(C(=O)Nc3ccc(OC(F)(F)F)cc3)=C2)cc1,-,0,-,-,-,-
COc1cccc(-c2nn(-c3ccc(C)cc3)cc2C(=O)N(C)CC(=O)Nc2cccc(F)c2)c1,0,8.5µM,0,0,0,-
O=[N+]([O-])c1ccc2c(c1)nc1n2CCCCC1,0,0,0,0,0,0
CCOC(=O)c1n[nH]c2ccccc12,0,0,0,0,0,0
O=C(N/N=C/c1cccs1)c1ccc2c(c1)OCO2,2.5µM,2.7µM,?,1.3µM,9.2µM,13µM
O=C(COC(=O)c1ccccc1[N+](=O)[O-])NC(=O)c1ccccc1,0,17µM,0,0,0,-
SMILES,NPC1 prom act,FLuc modulator,p53 reactivator,Rab9 promoter act,ELG1 genotox,SMN2 splice enh
CCOc1ccccc1NC(=O)C(CC)n1c(C(=O)OC)cc2occc21 (stereo not given),-,0,-,-,-,0
Fc1ccc(-c2nc3ccncc3[nH]2)cc1,0,?,0,0,0,0
O=C(Nc1nnc(Cc2ccccc2)s1)c1cccs1,?,?,?,1.8µM,?,0
COc1cccc(C(=O)Nc2cccc(NC(C)=O)c2)c1,0,?,0,0,0,0
COc1cc(C(=O)Nc2ccc(O)cc2C(=O)O)ccc1OC(C)=O,0,12µM,0,0,0,-
Cc1noc2ncnc(N3CCCC(C(=O)Nc4cccc(C(F)(F)F)c4)C3)c12 (stereo not given),-,0,-,-,-,-
CCc1ccc(C(=O)c2cncc(Br)c2)cc1,-,16.9µM,-,-,-,?
O=[N+]([O-])c1ccc(N/N=C/c2cccc(O)c2)cc1,0,24µM,0,0,?,-
O=C(/C=C/c1ccco1)Nc1cccc(NC(=O)/C=C/c2ccco2)n1,?,1.69µM,?,3.16µM,0,?
S=c1[nH]nc(-c2cccs2)n1/N=C/c1cn(-c2ccccc2)nc1-c1ccccc1,0,3.4µM,0,0,0,-
Cn1cccc1/C=N/n1c(-c2ccc(C(C)(C)C)cc2)n[nH]c1=S,0,21.3µM,0,0,0,0
CCC(Cc1ccccc1)NC(=O)C1CCN(S(=O)(=O)c2ccc3c(c2)CC(C)N3C(C)=O)CC1 (stereo not given),0,0,0,0,0,-
CC(CNC(=O)Cn1c(-c2cccs2)cc2cc(Cl)ccc21)c1ccccc1 (stereo not given),-,0,-,-,-,-
O=C(CCSc1ccccc1)NC1CCCCCC1,0,11µM,0,0,0,0
Clc1cccc(Cl)c1CSc1nnc(-c2ccncc2)s1,0,15µM,0,0,0,-
CCOC(=O)c1c(NC(=O)CN2CCCCC2)sc2c1CCN(C(=O)OCC)C2,0,0,0,0,0,0
COc1ccc(C(=O)Nc2ccccc2C(=O)NC(Cc2ccc(O)cc2)C(=O)NNC(=O)c2ccncc2)cc1 (stereo not given),0,12µM,0,0,0,0
Cc1ccc(Nc2nnc(SCc3cc(=O)n4ccsc4n3)s2)c(C)c1,0,0,0,0,0,0
OCCN[C@@H]1c2cc(Cl)ccc2-c2c(Cl)cc(Cl)cc21,-,-,-,-,-,0[9.22 µM]
CC(=O)Nc1nc(COc2ccccc2)cs1,3.2µM,?,?,?,10µM,18µM
CC(C)n1c(/C=C/c2ccccc2)nc2ccccc21,?,2.4µM,?,?,?,11µM
NC(=O)c1cnn(-c2ccc3ccccc3c2)c1N,0,?,0,3.98µM,?,17.8µM
Cc1ccc(NC(=S)c2nc3ccccc3[nH]2)c(C)c1,3.55µM,1.69µM,?,3.55µM,?,5.62µM
O=C(c1cc(-c2ccco2)on1)N1CCOCC1,0,?,?,?,?,0
COc1cccc(OCc2cc(C(=O)N3CCC(c4ccncc4)CC3)no2)c1,0,0,0,0,0,-
O=c1c2c([N+](=O)[O-])cc([N+](=O)[O-])cc2nc2ccccn12,0,0,0,0,0,-
CCCc1cc2c(=O)c(-c3ccccn3)c(C)oc2cc1O,0,?,0,0,0,0
O=C(Nc1ccccc1)C1=C[C@H](c2ccc3c(c2)OCO3)C[C@H](OCCCCO)O1,0,15µM,0,0,0,-
S=C(Nc1ccccc1)Nc1nccs1,2.5µM,15µM,?,?,0,?
Oc1c(CN2CCOCC2)cc(COCc2ccccc2)c2cccnc12,0,0,?,0,18µM,0

# Source: PubChem
